Results as given in PubChem BioAssay (NCI).
This is part of a sample that, as a whole, favours compounds with a hit. Of some 79,000 tested, about 15% had one in any assay. No stated cut-off is given here; in the data, active means growth inhibition above about 70%; inactive means the rest.

Columns and labels:
[1] = NCI Yeast Anticancer Drug Screen. Data for the rad50 strain (AID 155);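 further: 0% = growth of vehicle-only cultures of the same strain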; conditions: S. cerevisiae rad50 strain growth inhibition; at 50.0 µM; stronger effect = higher value
Outline: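 Genetically altered yeast (DNA repair pathway); compound treatment; growth inhibition vs vehicle ctrl.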

[2] = NCI Yeast Anticancer Drug Screen. Data for the mec2-1 strain (AID 157); conditions: S. cerevisiae mec2-1 strain, at 50.0 µM, stronger effect = higher value
Outline: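 Test agents were screened against the mec2-1 yeast strain, with defined DNA repair or cell cycle alteration. Growth was scored as inhibition against vehicle-only controls.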

[3] = NCI Yeast Anticancer Drug Screen. Data for the sgs1 mgt1 strain (AID 161);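 further: 0% = growth of cultures given vehicle only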; conditions: S. cerevisiae sgs1 mgt1 strain, at 50.0 µM, stronger effect = higher value
Outline: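 Read-out: growth inhibition vs vehicle controls. Cells: mutant yeast strain deficient in DNA damage repair.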

[4] = NCI Yeast Anticancer Drug Screen. Data for the cln2 rad14 strain (AID 165);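 further: 0% = growth equal to vehicle treated cultures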; conditions: S. cerevisiae cln2 rad14 strain, at 50.0 µM, stronger effect = higher value
Outline: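 Growth of compound-exposed yeast (cln2 rad14 genotype) measured and expressed as inhibition relative to vehicle.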

[5] = NCI Yeast Anticancer Drug Screen. Data for the bub3 strain (AID 167); conditions: S. cerevisiae bub3 mutant strain, at 50.0 µM, stronger effect = higher value
Outline: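 Yeast carrying a defined mutation is treated with each compound, and growth is compared with that of vehicle-exposed cells to give inhibition.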

[6] = NCI Yeast Anticancer Drug Screen. Data for the mlh1 rad18 strain (AID 175); conditions: S. cerevisiae mlh1 rad18 strain growth inhibition; at 50.0 µM; stronger effect = higher value
Outline: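 In this whole-cell yeast screen, a strain with altered DNA damage repair is challenged with compound, and its growth is measured against matched vehicle-treated controls.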

Measured: growth inhibition

O=C(O)C1CCCCC1C(=O)Nc1nc2ccccc2[nH]1 (stereo unspecified)
inactive: [1] -18.6% | [2] -17.1% | [3] -12.7% | [4] -16.7% | [5] -57.9% | [6] -10.6%

O=C(CCC(=O)NO)NO
inactive: [1] 1.4% | [2] -12.6% | [3] 4.75% | [4] -17.7% | [5] -20.9% | [6] -15.9%

Clc1ccc(CCn2cncn2)cc1
inactive: [1] -15.6% | [2] -11.9% | [3] -44.9% | [4] -11.7% | [5] -22.6% | [6] -18.8%

CCC(=O)Nc1cc(C)c(C)cc1C
inactive: [1] 4.75% | [2] -10.2% | [3] -2.2% | [4] -42% | [5] 6.6% | [6] -8.4%

OC1CCCSc2ccccc21 (stereo unspecified)
inactive: [1] 19.6% | [2] 1% | [3] -4.8% | [4] 8% | [5] 2.8% | [6] -1.45%

Cc1cc(C)n(C2OC(CO)C(O)C(O)C2O)c(=S)c1C#N (stereo unspecified)
inactive: [1] 21.1% | [2] 14.8% | [3] 29.6% | [4] 5.4% | [5] 8.4% | [6] 35.4%

CO[Si](CCCN)(OC)OC
inactive: [1] -0.65% | [2] -44.8% | [3] -13.4% | [4] -8.7% | [5] 11.8% | [6] 35.9%

CCOC(=O)/C(C#N)=C/Nc1c(C)n(C)n(-c2ccccc2)c1=O
inactive: [1] 0.95% | [2] 10.3% | [3] 6.75% | [4] 16.4% | [5] -0.85% | [6] 13.6%

CC1([N+](=O)[O-])C(=O)C2(N3CCCC3)CCCC2C1c1ccccc1 (stereo unspecified)
inactive: [1] 0.5% | [2] 8.4% | [3] -10.9% | [4] -2.25% | [5] 8.3% | [6] -9.35%

Cc1ccc(CCn2cnc3c(N(CCO)CCO)ncnc32)cc1
inactive: [1] -8.45% | [2] 23.8% | [3] -6.85% | [4] 15.6% | [5] 7.95% | [6] -9.6%

ONC1=Nc2ccccc2C(=S)N2CSCC12 (stereo unspecified)
inactive: [1] -21% | [2] -13.4% | [3] -26.4% | [4] -19.6% | [5] -21.6% | [6] 15.9%

Cc1c(-c2ccccc2)[nH]c2ccc(Cl)cc2c1=O
inactive: [1] -7.5% | [2] -30.9% | [3] 28.9% | [4] 2.8% | [5] -5.1% | [6] 6.25%

Cc1cc(Cl)cc(C)c1O
inactive: [1] 39.8% | [2] -10.3% | [3] 6.15% | [4] 0.95% | [5] 14.9% | [6] 11.8%

CC(=O)Nc1cc(C)c(C(=O)O)c(C)c1
inactive: [1] -26.5% | [2] -19.4% | [3] -9.35% | [4] -18.1% | [5] -24.9% | [6] -21.4%

N=C(c1ccc2ccccc2c1)c1ccccc1Cc1ccccc1
inactive: [1] 17.2% | [2] -24.2% | [3] 6.15% | [4] -52.5% | [5] 9.35% | [6] 24.2%

CC(=O)NNc1nc(C)c(C(=O)NNC(=O)C(=O)Nc2ccc(C)c(C)c2)s1
inactive: [1] 8.7% | [2] -1.2% | [3] -6.05% | [4] 4.8% | [5] 20.9% | [6] -1.45%

CC(=O)CC(=O)Nc1ccc(Cc2ccc(Br)cc2)cc1
inactive: [1] 23.7% | [2] -5.55% | [3] 9.55% | [4] 18.5% | [5] 4.15% | [6] 18.9%

O=C(O)Cc1n[nH]c(=O)c2ccccc12
inactive: [1] -21.1% | [2] -5.2% | [3] -0.45% | [4] -2.75% | [5] -25.9% | [6] -7.7%

COc1cccc(C(=O)C(O)c2cccc(OC)c2OC)c1OC (stereo unspecified)
inactive: [1] 0.6% | [2] -5.45% | [3] 8.2% | [4] 0.15% | [5] -10.6% | [6] -42%

CCCCN(CCCC)S(=O)(=O)N1CCOCC1
inactive: [1] -12.3% | [2] -10.1% | [3] 3% | [4] 9.1% | [5] 10.4% | [6] 2.75%

N[C@H]1c2c(Cl)cccc2C(=O)[C@H]1O
inactive: [1] -3.7% | [2] -1.35% | [3] -23.2% | [4] -4.65% | [5] -2.2% | [6] -49.5%

Cc1cc(C(=O)O)cc(C)c1N(C)Cc1cnc2nc(N)nc(N)c2n1
inactive: [1] 5.6% | [2] -11.8% | [3] 0.25% | [4] 20.7% | [5] 17.4% | [6] -5%

COc1cc(/C=C/C(=O)OCC23CC[C@@]4(C(=O)O)CCC(C)[C@H](C)C4C2=CCC2[C@@]4(C)CC[C@H](O)C(C)(C)C4CC[C@]23C)ccc1O (stereo partly specified)
inactive: [1] 20.2% | [2] 9.95% | [3] 26.6% | [4] 4.85% | [5] -1.6% | [6] 6.9%

N#CCCC(C(=O)O)C(=O)CN1C(=O)c2ccccc2C1=O (stereo unspecified)
inactive: [1] 5.15% | [2] -7.95% | [3] 0.4% | [4] -7.75% | [5] 0.4% | [6] 7.6%

COC1OC(COS(C)(=O)=O)C(OS(C)(=O)=O)C(OS(C)(=O)=O)C1OS(C)(=O)=O (stereo unspecified)
inactive: [1] -2.8% | [2] -7.05% | [3] -26.4% | [4] -67% | [5] 1.4% | [6] 10.3%

CCCCI(O)OS(=O)(=O)c1ccc(C)cc1
inactive: [1] 5.65% | [2] 3.1% | [3] -2.85% | [4] -7.7% | [5] -3.9% | [6] -32.6%

O=C(O)C(=O)C(=O)O
inactive: [1] -23% | [2] -41.8% | [3] -9.65% | [4] -10.1% | [5] -1.45% | [6] -5.45%

Nc1cc2c(cc1Br)-c1cc(Cl)c(Cl)cc1C2=O
inactive: [1] -5.75% | [2] -13.8% | [3] -7.15% | [4] -23.1% | [5] -2.1% | [6] -11.5%

CC(=O)[C@H]1CC[C@@H]2[C@]1(C)CC1OC13[C@@]21C=C[C@@]2(CC(=O)CC[C@]32C)C2C(=O)OC(=O)C21 (stereo partly specified)
inactive: [1] 17.6% | [2] 4.45% | [3] 40.8% | [4] 18.5% | [5] 3.95% | [6] 22.9%

Clc1ccc(-c2nnc3n2NC(c2ccccc2)S3)c(Cl)c1 (stereo unspecified)
inactive: [1] 2.7% | [2] -26% | [3] -13.8% | [4] 10.8% | [5] -18.9% | [6] -27.6%

CC(=O)N(C(=O)CC(=O)NN)c1ccc(Cl)cc1
inactive: [1] -19.1% | [2] -21.3% | [3] 3.65% | [4] 26.3% | [5] 6.95% | [6] 26%

CN=C(N)SCCSC(N)=NC
inactive: [1] -12.3% | [2] -18.2% | [3] 0.25% | [4] -13.5% | [5] 11.5% | [6] -5.15%

CCC(/C=N\O)CC
inactive: [1] -12.8% | [2] 2.6% | [3] 11.4% | [4] -4.05% | [5] -3.05% | [6] 17.1%

COC(=N)CCCl
inactive: [1] -1.3% | [2] -3.95% | [3] 10.8% | [4] 7.2% | [5] -4.55% | [6] 1.5%

CCCCCCCC(=O)Nc1ccc(-n2c(=O)cc(C)n2C)cc1
inactive: [1] 15.7% | [2] -1.25% | [3] 12.2% | [4] -32% | [5] -7.7% | [6] 14.1%

CC(=O)Nc1ccc2ccccc2c1
inactive: [1] 7.15% | [2] 5.4% | [3] 0.3% | [4] -25.1% | [5] -4.1% | [6] 1.4%

OC12c3ccccc3C1CCCCCC21OCCCO1 (stereo unspecified)
inactive: [1] -9.4% | [2] -27.8% | [3] -31.8% | [4] -17.4% | [5] -8.4% | [6] -19.9%

C1CCC(C(CCCCC(C2CCCCC2)C2CCCCC2)C2CCCCC2)CC1
inactive: [1] 46.5% | [2] -3.8% | [3] 27.2% | [4] 16.1% | [5] -0.7% | [6] -2.6%

CC(C)NC(=O)OCc1c(COC(=O)NC(C)C)c(-c2ccc(Cl)c(Cl)c2)n2c1C[C@@H](O)C2
inactive: [1] 17.3% | [2] 20% | [3] 21.5% | [4] 38.4% | [5] 11.5% | [6] -44.4%

O=C(O)C(=O)/C=C(\O)c1ccc(Br)cc1
inactive: [1] 32.3% | [2] 11.8% | [3] 3.7% | [4] -12.1% | [5] 36.4% | [6] 30.1%

Cc1cccc2c(NCCC[N+](C)(C)[O-])c3c([N+](=O)[O-])ccc(C)c3nc12
inactive: [1] 54.1% | [2] -14.3% | [3] 43.8% | [4] 2.8% | [5] -3.1% | [6] 43%
